Inconclusive results are not listed. Active and inactive are the calls of the source. Calls come from the whole dose curve; as a rule, active = well fitted curve in the direction sought with a large enough effect in the repeat runs; inconclusive = weak or mixed curves; inactive = no such curve, though single readings can be large; an effect the other way counts as inactive or inconclusive.
Tests used:
[1] = A CellTox Green Cytotoxicity Assay to monitor cytotoxicity in HEK293 cells - 40 hour (AID 1224871); note: nearly all actives have a fitted effect of over 45% in size; note: potency is the fitted concentration of half-maximal effect
In short: (§1)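 Cytotoxicity was tracked continuously in HEK293 cells by a DNA-binding dye excluded from viable cells. Compounds were transferred in DMSO 5 h after seeding; fluorescence was recorded at intervals up to 40 h.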

[2] = qHTS RealTime-Glo MT Cell Viability Assay in HEK293 cells - 16 hour (AID 1224872); note: nearly all actives have a fitted effect of over 50% in size; note: potency is the fitted concentration of half-maximal effect; for activity change, negative = cytotoxicity: top concentration of the series differs between compounds
In short: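 Nonlytic real-time viability readout: viable cells convert prosubstrate to NanoLuc substrate, giving luminescence proportional to live cell number. HEK293, 600 cells/well, compound added after 5 h, continuous culture at 37 C.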

[3] = qHTS RealTime-Glo MT Cell Viability Assay in HepG2 cells - 8 hour (AID 1224873); note: nearly all actives have a fitted effect of over 55% in size
In short: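 HepG2 cells (600/well) mixed with RealTime-Glo MT reagent, settled 5 h at 37 C/5% CO2 before compound addition. Nonlytic NanoLuc luminescence from viable-cell prosubstrate reduction read repeatedly during 40 h treatment at 37 C.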

[4] = qHTS RealTime-Glo MT Cell Viability Assay in HEK293 cells - 40 hour (AID 1224874); conditions: RealTime-Glo luminescence; max response: active compounds read low; note: nearly all actives have a fitted effect of over 50% in size; note: potency is the fitted concentration of half-maximal effect
In short: (§2)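 Nonlytic bioluminescent viability monitoring. HEK293 at 600 cells/well with reagent; 5 h settle; compound transfer by pintool; plates held at 37 C and read at set time points.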

[5] = A CellTox Green Cytotoxicity Assay to monitor cytotoxicity in HEK293 cells - 24 hour (AID 1224875); note: nearly all actives have a fitted effect of over 45% in size; note: potency is the fitted concentration of half-maximal effect; for activity change: series mostly up to about 77 µM
In short: as §1

[6] = A CellTox Green Cytotoxicity Assay to monitor cytotoxicity in HepG2 cells - 16 hour (AID 1224876); note: nearly all actives have a fitted effect of over 45% in size; note: potency is the fitted concentration of half-maximal effect
In short: (§3)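 Real-time, homogeneous cytotoxicity readout: dead-cell DNA staining by CellTox Green in HepG2 monolayers, fluorescence measured at timed intervals up to 40 h of continuous compound exposure.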

[7] = qHTS RealTime-Glo MT Cell Viability Assay in HepG2 cells - 32 hour (AID 1224877); note: nearly all actives have a fitted effect of over 55% in size
In short: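 Luminescence read-out: viable HepG2 cells reduce a prosubstrate to a NanoLuc substrate, giving a signal proportional to live cell number. Reads taken at 0, 8, 16, 24, 32 and 40 h of compound exposure at 37 C.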

[8] = A CellTox Green Cytotoxicity Assay to monitor cytotoxicity in HepG2 cells - 24 hour (AID 1224878); note: nearly all actives have a fitted effect of over 45% in size; note: potency is the fitted concentration of half-maximal effect
In short: as §3

[9] = A CellTox Green Cytotoxicity Assay to monitor cytotoxicity in HepG2 cells - 40 hour (AID 1224879); note: nearly all actives have a fitted effect of over 40% in size; note: potency is the fitted concentration of half-maximal effect
In short: as §3

[10] = qHTS RealTime-Glo MT Cell Viability Assay in HEK293 cells - 0 hour (AID 1224880)
In short: as §2
% is set by controls: 0 for no effect and ±100 for the full control effect.

O=C(O)O
inactive: cytotoxicity increase [1] 4.75% [at 6.97 µM] | activity change, negative = cytotoxicity [2] 1.92% [at 6.97 µM] | viability change, negative = cytotoxic [3] -4.4% [at 6.97 µM] | max response [4] -2.54% | activity change [5] 5.15% [at 6.97 µM, active compounds read high] | cytotoxicity increase [6] -0.218% [at 6.97 µM] | activity change, negative = cytotoxic [7] 7.61% [at 6.97 µM] | cytotoxicity [8] -2.66% [at 6.97 µM] | cytotoxicity increase [9] -9.85% [at 6.97 µM] | activity change, negative = cytotoxicity [10] 3.17% [at 6.97 µM]

NC(=S)NC(N)=S
inactive: Potency [1] | Potency [2] | Potency [3] | max response [4] -1.4% | Potency [5] | Potency [6] | Potency [7] | Potency [8] | Potency [9] | Potency [10]

O=C(O)CCN(C1(C(=O)NO)CCCC1)S(=O)(=O)c1ccc(Oc2ccc(F)cc2)cc1
inactive: Potency [1] | Potency [2] | Potency [3] | max response [4] 9.57% | Potency [5] | Potency [6] | Potency [7] | Potency [8] | Potency [9] | Potency [10]

CCCC(=O)OCCc1ccccc1
active: Potency [1] 49 µM | Potency [5] 43.6 µM | Potency [6] 43.6 µM | Potency [8] 43.6 µM | Potency [9] 49 µM
inactive: Potency [2] | Potency [3] | max response [4] 5.68% | Potency [7] | Potency [10]

C=CCn1c(=O)n(CC=C)c(=O)n(CC=C)c1=O
inactive: Potency [1] | Potency [2] | Potency [3] | max response [4] -5.88% | Potency [5] | Potency [6] | Potency [7] | Potency [8] | Potency [9] | Potency [10]

CC(C)(c1cc(Br)c(OCC(Br)CBr)c(Br)c1)c1cc(Br)c(OCC(Br)CBr)c(Br)c1 (stereo not given)
inactive: Potency [1] | Potency [2] | Potency [3] | max response [4] -0.358% | Potency [5] | Potency [6] | Potency [7] | Potency [8] | Potency [9] | Potency [10]

CCCCCCOC(=O)C(C)CC (stereo not given)
inactive: Potency [1] | Potency [2] | Potency [3] | max response [4] -1.46% | Potency [5] | Potency [6] | Potency [7] | Potency [8] | Potency [9] | Potency [10]

O=C(O)c1cccc(C(F)(F)F)c1
inactive: Potency [1] | Potency [2] | Potency [3] | max response [4] -0.78% | Potency [5] | Potency [6] | Potency [7] | Potency [8] | Potency [9] | Potency [10]

CC(C)(C)C1CCC(=O)CC1
inactive: Potency [1] | Potency [2] | Potency [3] | max response [4] 0.275% | Potency [5] | Potency [6] | Potency [7] | Potency [8] | Potency [9]

CC(N=C(NC#N)Nc1ccncc1)C(C)(C)C (stereo not given)
inactive: Potency [1] | Potency [2] | Potency [3] | max response [4] -0.652% | Potency [5] | Potency [6] | Potency [7] | Potency [8] | Potency [9] | Potency [10]

S=c1nccc[nH]1
inactive: Potency [1] | Potency [2] | Potency [3] | max response [4] 13.6% | Potency [5] | Potency [6] | Potency [7] | Potency [8] | Potency [9] | Potency [10]

CN(C)C(=O)COC(=O)Cc1ccc(OC(=O)c2ccc(N=C(N)N)cc2)cc1
inactive: Potency [1] | Potency [2] | Potency [3] | max response [4] 5.33% | Potency [5] | Potency [6] | Potency [7] | Potency [8] | Potency [9] | Potency [10]

CN(C)Cc1cc(C(C)(C)C)c(O)c(C(C)(C)C)c1
inactive: Potency [1] | Potency [2] | Potency [3] | max response [4] -1.74% | Potency [5] | Potency [6] | Potency [7] | Potency [8] | Potency [9] | Potency [10]

CCN(CC)c1ccc2c(-c3ccc(S(=O)(=O)O)cc3S(=O)(=O)[O-])c3ccc(=[N+](CC)CC)cc-3oc2c1
inactive: Potency [1] | Potency [2] | Potency [3] | max response [4] -15.9% | Potency [5] | Potency [6] | Potency [7] | Potency [8] | Potency [9]

CCc1ccc(Br)cc1
inactive: Potency [1] | Potency [2] | Potency [3] | max response [4] 5.1% | Potency [5] | Potency [6] | Potency [7] | Potency [8] | Potency [9] | Potency [10]

CC1=CCC(=C(C)C)CC1
inactive: Potency [1] | Potency [2] | Potency [3] | max response [4] -2.74% | Potency [5] | Potency [6] | Potency [7] | Potency [8] | Potency [9] | Potency [10]

CC(CO)Oc1ccccc1 (stereo not given)
inactive: Potency [1] | Potency [2] | Potency [3] | max response [4] -11% | Potency [5] | Potency [6] | Potency [7] | Potency [8] | Potency [9]

CCc1oc2ccccc2c1C(=O)c1cc(I)c(O)c(I)c1
inactive: Potency [1] | Potency [2] | Potency [3] | max response [4] -23.8% | Potency [5] | Potency [6] | Potency [7] | Potency [8] | Potency [9] | Potency [10]

C[C@@H](O)[C@H](N)C(=O)O
inactive: cytotoxicity increase [1] -7.08% [at 15.8 µM] | activity change, negative = cytotoxicity [2] -1.06% [at 15.8 µM] | viability change, negative = cytotoxic [3] 1.46% [at 15.8 µM] | max response [4] -1.76% | activity change [5] -4.79% [at 15.8 µM, active compounds read high] | cytotoxicity increase [6] 6.33% [at 15.8 µM] | activity change, negative = cytotoxic [7] -3.46% [at 15.8 µM] | cytotoxicity [8] 5.91% [at 15.8 µM] | cytotoxicity increase [9] 7.81% [at 15.8 µM] | activity change, negative = cytotoxicity [10] -2.75% [at 15.8 µM]

OC1CCCc2ccccc21 (stereo not given)
inactive: Potency [1] | Potency [2] | Potency [3] | max response [4] -0.638% | Potency [5] | Potency [6] | Potency [7] | Potency [8] | Potency [9] | Potency [10]

OC/C=C/CO
inactive: Potency [1] | Potency [2] | Potency [3] | max response [4] 0.626% | Potency [5] | Potency [6] | Potency [7] | Potency [8] | Potency [9]

c1ccsc1
inactive: Potency [1] | Potency [2] | Potency [3] | max response [4] -2.24% | Potency [5] | Potency [6] | Potency [7] | Potency [8] | Potency [9] | Potency [10]

FC(F)(F)c1cccc(Cl)c1
inactive: Potency [1] | Potency [2] | Potency [3] | max response [4] -5.72% | Potency [5] | Potency [6] | Potency [7] | Potency [8] | Potency [9]

O=C1CCCCCCCCCCCCCCCO1
inactive: Potency [2] | Potency [3] | max response [4] 4% | Potency [7]
active: Potency [1] 24.5 µM | Potency [5] 24.5 µM | Potency [6] 43.6 µM | Potency [8] 43.6 µM | Potency [9] 43.6 µM

CCN1C(=O)c2ccccc2C1Nc1ccc(OCCN2CCCCC2)cc1 (stereo not given)
inactive: Potency [1] | Potency [3] | Potency [5] | Potency [6] | Potency [7] | Potency [8] | Potency [9]
active: Potency [2] 4.77 µM | Potency [4] 4.77 µM

CCOC(=O)NNc1ccc(N(CC)CC(C)O)nn1 (stereo not given)
inactive: Potency [1] | Potency [2] | Potency [3] | max response [4] 7.18% | Potency [5] | Potency [6] | Potency [7] | Potency [8] | Potency [9] | Potency [10]

CC(C)CCCCCOC(=O)CCS
inactive: Potency [1] | Potency [2] | Potency [3] | max response [4] 0.648% | Potency [5] | Potency [6] | Potency [7] | Potency [8] | Potency [9] | Potency [10]

CCCCCCCCCCCC(=O)OCC(C)OC(=O)CCCCC(=O)O (stereo not given)
inactive: Potency [1] | Potency [2] | Potency [3] | max response [4] 14.1% | Potency [5] | Potency [6] | Potency [7] | Potency [8] | Potency [9] | Potency [10]

CCCCCCCCCCOC(=O)c1ccccc1C(=O)OCCCCCCCC
inactive: Potency [1] | Potency [2] | Potency [3] | max response [4] 1.51% | Potency [5] | Potency [6] | Potency [7] | Potency [8] | Potency [9] | Potency [10]

CNc1ccc([N+](=O)[O-])cc1
inactive: Potency [1] | Potency [2] | Potency [3] | max response [4] -13.4% | Potency [5] | Potency [6] | Potency [7] | Potency [8] | Potency [9] | Potency [10]

CCCCCC/C=C\CCCCCCCC(=O)O
inactive: Potency [1] | Potency [2] | Potency [3] | max response [4] -4.29% | Potency [5] | Potency [6] | Potency [7] | Potency [8] | Potency [9] | Potency [10]

CN(C)Cc1ccccc1O
inactive: Potency [1] | Potency [2] | Potency [3] | max response [4] 3.13% | Potency [5] | Potency [6] | Potency [7] | Potency [8] | Potency [9] | Potency [10]

Nc1ccc(Oc2ccc(Cl)cc2)cc1
active: Potency [2] 21.4 µM | Potency [4] 21.4 µM
inactive: Potency [1] | Potency [3] | Potency [5] | Potency [6] | Potency [7] | Potency [8] | Potency [9]

CCC(CC)(CC(=O)Nc1cccc(/C=C/c2nc(C3CCC3)cs2)c1)C(=O)O
inactive: Potency [1] | Potency [2] | Potency [3] | max response [4] -19.8% | Potency [5] | Potency [6] | Potency [7] | Potency [8] | Potency [9]

O=S(=O)(O)c1ccc(Nc2nc(Nc3ccc(/C=C/c4ccc(Nc5nc(Nc6ccc(S(=O)(=O)O)cc6)nc(N(CCO)CCO)n5)cc4S(=O)(=O)O)c(S(=O)(=O)O)c3)nc(N(CCO)CCO)n2)cc1
inactive: Potency [1] | Potency [2] | Potency [3] | max response [4] -1.51% | Potency [5] | Potency [6] | Potency [7] | Potency [8] | Potency [9] | Potency [10]

Cc1nc2n(c(=O)c1CCN1CCC(c3noc4cc(F)ccc34)CC1)CCCC2
inactive: Potency [1] | Potency [3] | Potency [5] | Potency [6] | Potency [7] | Potency [8] | Potency [9] | Potency [10]
active: Potency [2] 3.01 µM | Potency [4] 3.01 µM

CC(C)OC(=O)C(O)(CC(=O)O)CC(=O)O
inactive: Potency [1] | Potency [2] | Potency [3] | max response [4] 1.68% | Potency [5] | Potency [6] | Potency [7] | Potency [8] | Potency [9] | Potency [10]

Cc1c(F)c(N2CCNC(C)C2)cc2c1c(=O)c(C(=O)O)cn2C1CC1 (stereo not given)
inactive: Potency [1] | Potency [2] | Potency [3] | max response [4] 11.8% | Potency [5] | Potency [6] | Potency [7] | Potency [8] | Potency [9]

Source: PubChem BioAssay (Tox21)
